Our source for the growth values is PubChem BioAssay (NCI).

This is part of a sample that, as a whole, favours compounds with a hit. Of some 83,000 tested, about 20% had one in any assay.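 Negative percent growth values reflect cell death: -40 means 40% of the cells present at the start died, and -100 means all died.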 Values without a mark were called inactive. Calls of active or inactive are those of the source. The calls were made as follows: active = growth percent below 10; inactive = the rest.

Assay in all cases: NCI-60 one-dose screen, 48 h (100 = growth as untreated, 0 = no growth, -100 = all killed)
Common to all, as to conditions: 10 µM unless noted

Test [1] relates to NCI-H23 lung.
For test [2], the system named is NCI-H226 lung.
In test [3] the test system is NCI-H322M lung.
Test [4] concerns HOP-62 NSCLC.
Test [5] relates to NCI-H460 lung.
Test [6] has as its system HOP-92 NSCLC.
Test [7] concerns NCI-H522 lung.
In test [8] the test system is A549/ATCC NSCLC.
Test [9] has as its system 786-0 renal.
The test system of test [10] is DU-145 prostate.
Test [11] has as its system K-562 leukemia.
Test [12] relates to MALME-3M melanoma.
Test [13] has as its system MDA-MB-231 breast.
Test [14] deals with RXF 393 renal.
Test [15] deals with SF-268 CNS.
Test [16] deals with SF-295 CNS.
Test [17] has as its system SF-539 CNS.
The test system of test [18] is UACC-257 melanoma.
Test [19] has as its system M14 melanoma.
In test [20] the test system is COLO 205 colon.

`C/C(=C(/c1ccccc1)c1ccc(N2C(=O)c3cccc4c(N5CCN(C)CC5)ccc(c34)C2=O)cc1)c1ccccc1`: the growth in test [1] was 59.7%; in test [2] it was 69.6%; in test [3], 99.9%; in test [4], 86.1%; in test [5] it was 83.3%; in [6], 67.4%. Besides, the growth in [7] was 81.5%; in test [8] it was 71.1%; in test [9], 87.6%; in test [10], 82.8%; in test [11], 9.2% (active); in [12] it was 81.4%. For the same compound, the growth in [13] is 94.5%; in test [14] it was 74.8%; in [15], 96.2%; in test [16], 83.3%; in test [17], 72.3%; in test [18], 79.8%. For the same compound, the growth in test [19] is 85.6%.
For the compound `O=C1c2cccc3cccc(c23)C(=O)N1Nc1nc(NC2CCCCC2)nc(N2CCOCC2)n1`, the growth in test [1] was 95.4%; in test [2] it was 98%; in test [3], 93.4%; in test [4], 91.3%; in [5], 102%; in [6], 86.3%. Also, the growth was 93.5% in test [7]; 95% in test [8]; 104% in [9]; 108% in test [10]; 88.9% in test [11]; 90.1% in [12]. The growth was 82.9% in test [13]; 109% in test [14]; 99.7% in [15]; 105% in test [16]; 98.4% in test [17]; 100% in test [18]. In test [19], the growth is 95.4%.
With `CN1CCN(Cc2ccc(NC(=O)c3ccc(C(C)(C)C)c(C#Cc4cnc5cccnn45)c3)cc2C(F)(F)F)CC1`, the growth was -65.1% (active) in test [1]; 48.5% in [2]; -29.6% (active) in test [3]; -73.1% (active) in test [4]; -52.7% (active) in test [5]; 23.9% in [6]. In addition, the growth was -73.5% (active) in [7]; -76.8% (active) in test [8]; -85.4% (active) in [9]; -70.1% (active) in test [20]; -76.7% (active) in test [10]; -53% (active) in test [11]. Moreover, the growth in test [12] is -53.7% (active); in [14], -78.7% (active); in test [15] it was -74.7% (active); in [16], -59.9% (active); in test [17], -76.3% (active); in test [18] it was -37.7% (active). Further, in test [19], the growth is -69.2% (active).
With `c1ccc2cc(C[n+]3ccn(CCCCCCCCCCCCn4cc[n+](Cc5ccc6ccccc6c5)c4)c3)ccc2c1`, the growth in test [1] was -80.3% (active); in [2] it was -42.1% (active); in [3] it was -18.4% (active); in test [4] it was -58% (active); in [5], -69.9% (active); in test [6], -68.2% (active). The growth in test [7] is -74.2% (active); in test [8] it was -74.2% (active); in test [9], 1.28% (active); in test [10], -46.5% (active); in test [11], -59% (active); in [12] it was -76.7% (active). The growth is -74% (active) in test [13]; -52.2% (active) in test [14]; -79.5% (active) in [15]; -40.3% (active) in [16]; -78.6% (active) in test [17]; -67.5% (active) in test [18]. In test [19], the growth is -44.9% (active).
`COC(=O)CCC/C=C\C[C@H]1C=CC(=O)/C1=C/C[C@@H](O)CCc1cccc(C(F)(F)F)c1`: the growth in test [1] was -13.7% (active); in test [2] it was -48.4% (active); in [3], -14.3% (active); in test [4] it was -47.3% (active); in test [5], -41.8% (active); in test [6] it was -37.1% (active). Further, the growth in test [7] was -75.1% (active); in test [8], -24.2% (active); in [9], -61.1% (active); in test [20], -49.3% (active); in test [10] it was 2.5% (active); in [11] it was 1.71% (active). The growth is 58.4% in test [12]; -73.5% (active) in test [14]; -2.42% (active) in test [15]; -21.1% (active) in test [16]; -14.1% (active) in test [17]; -6.49% (active) in test [18]. Moreover, the growth in test [19] was -32.4% (active).
In the case of `COc1cccc(Cc2cc(-c3ccccc3)nn(CC(=O)c3ccccc3)c2=O)c1`, the growth in [1] is 74.2%; in [2], 60.7%; in [3] it was 94.1%; in test [4] it was 60.4%; in [5], 37.8%; in [6], 46.9%. For the same compound, the growth in test [7] was 72.4%; in [8] it was 79.5%; in [9], 55.8%; in test [20] it was 84.9%; in test [10] it was 63.3%; in test [11], 22.5%. Moreover, the growth in test [12] was 97.1%; in [14] it was 60.1%; in test [15], 54%; in test [16] it was 68.1%; in test [17], 49.9%; in test [18] it was 95%. Moreover, the growth in [19] is 60.3%.
